# Records with an inconclusive call do not appear. Entries that show only a call come without a potency. Activity calls are given as the source filed them. Calls follow the shape of the dose curve; as a rule, active = well fitted activation curve with a large enough effect in the repeat runs; inconclusive = weak or mixed curves; inactive = flat fitted curve, though single readings scatter.
# Experiment: A CellTox Green Cytotoxicity Assay to monitor cytotoxicity in HEK293 cells - 32 hour (AID 1224881); also: nearly all actives have a fitted effect of over 40% in size
# Details: CellTox Green fluorescence; series mostly up to 76.8 µM
# Source text: National Center for Advancing Translational Sciences [NCATS]
# NIH Chemical Genomics Center [NCGC]
# U.S. Environmental Protection Agency [EPA]
# National Institutes of Environmental Health Sciences [NIEHS]
# National Toxicology Program [NTP]
# Cell-based models are critical for drug discovery. Determining the natural cytotoxic effects resulting from test compounds is an essential research activity. A CellTox Green Cytotoxicity Assay to monitor cytotoxicity in real time of continues cell culture during 40 hours of the compound treatment was used to screen Tox21 10K library compounds in Hek293 cells. CellTox Green Cytotoxicity Assay is a nonlytic, homogeneous, biofluorescent method to measure cytotoxicity in cell culture after experimental manipulation. The assay system uses a proprietary asymmetric cyanine dye that is excluded from viable cells but preferentially stains the dead cell's DNA. […] Viable cells produce no appreciable increases in fluorescence. Therefore, the fluorescence signal produced by the binding interaction with dead cell DNA is proportional to cytotoxicity.
# The mixture of Hek293 cell suspension and reagents were dispensed at 600cells/6 ul/well in 1536-well tissue culture treated black solid bottom plates using a Multidrop dispenser. After the assay plates were incubated at a 37 C/5% CO2 incubator for 5 hours, 23 nL of compounds dissolved in DMSO, positive and negative controls was transferred to the assay plate by a pintool work station. The plates were incubated at 37 C for 40 hours. The fluorescence intensity were measured at 0h, 8h, 16h, 24h, 32h and 40h time points using ViewLux plate reader during compound treatment.
Compound,Potency,cytotoxicity increase
C[C@@H](CN1CC(=O)NC(=O)C1)N1CC(=O)NC(=O)C1,inactive,–
CCN(CC)CC(=O)Oc1ccc(NC(C)=O)cc1,inactive,–
C=CCOC(=O)CCCCCCCC,inactive,–
CC(=O)OC/C=C(/C)CCC=C(C)C,inactive,–
CCCCC(CC)CCC(CC(C)C)OS(=O)(=O)O (stereo not given),inactive,–
Cc1cc(C)c(N)c(Cl)c1,inactive,–
CC12CCCC=C1C(=O)OC2=O (stereo not given),inactive,–
O=C1c2ccccc2C(=O)N1CO,inactive,–
COc1ccc(Cl)cc1C,inactive,–
CCCCCCC(O)CO (stereo not given),inactive,–
CCNC(=O)C(C)OC(=O)Nc1ccccc1 (stereo not given),inactive,–
CCCCCCCCCCCCCC(=O)OCC,inactive,–
CC(C)(Sc1cc(C(C)(C)C)c(O)c(C(C)(C)C)c1)Sc1cc(C(C)(C)C)c(O)c(C(C)(C)C)c1,inactive,–
CC(=O)Oc1ccc(C(C)=O)cc1,inactive,–
CCCCCC(CC)OC(=O)CCCOc1ccc(Cl)cc1Cl (stereo not given),inactive,–
CCOC(=O)CN1CCCC1=O,inactive,–
CCCCCC(=O)CC,inactive,–
C=CC(C)(CCC=C(C)C)OC(=O)C(C)C (stereo not given),inactive,–
CC1(C)S[C@@H]2[C@H](NC(=O)Cc3ccccc3)C(=O)N2[C@H]1C(=O)O (tested in a mixture with another compound),inactive,–
CCCC(C)C(O)CC (stereo not given),inactive,–

Compound,Potency,cytotoxicity increase
NNC(=O)CCCCC(=O)NN,inactive,–
CCCCCCC(=O)c1ccccc1,inactive,–
CCCCc1ccc(Cl)cc1,inactive,–
CC(O)CCCCn1c(=O)c2c(ncn2C)n(C)c1=O (stereo not given),inactive,–
COc1cc(S(N)(=O)=O)cc(C(=O)O)c1OC,inactive,–
C=CCN(CC=C)CC=C,inactive,–
CCN1CCN(C(=O)N[C@@H](C(=O)N[C@@H]2C(=O)N3[C@@H]2SC(C)(C)[C@H]3C(=O)O)c2ccccc2)C(=O)C1=O,inactive,–
N=C(N)N1CCc2ccccc2C1,–,-11.6% [at 6.97 µM] (inactive)
COC(=O)c1c(C)cc(O)c(C)c1O,inactive,–
CCOC(=O)CC,inactive,–
O=C(O)/C=C(\CC(=O)O)C(=O)O,inactive,–
Cc1ccccc1C#N,inactive,–
CCCCCCCCCCCCCCCC(=O)OC,–,-5.35% [at 15.8 µM] (inactive)
CC(=O)/C=C/C=C1/C2CCC(C2)C1(C)C (stereo not given),inactive,–
CC(C)c1cc(C(C)C)cc(C(C)C)c1,inactive,–
CCO/C=C1\N=C(c2ccccc2)OC1=O,inactive,–
CC(C)C(C)C,inactive,–
BrCCOc1ccccc1,inactive,–
c1coc(Cn2cccc2)c1,inactive,–
O=C1CC2(CCCC2)CC(=O)N1CCNCC1COc2ccccc2O1 (stereo not given),inactive,–

# From PubChem BioAssay (Tox21)
